Compound activity from PubChem BioAssay.
Sfp inh: Sfp phosphopantetheinyl transferase inhibition; Biochemical Sfp PPTase activity, qHTS; Potency, µM, inactives show largest response in the series, negative = inhibition, hits mostly inhibitors; AID 1490; Q9F4F7; hit rate 3.5% among 310,000;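 also: the enzyme is Sfp with the accession as filed and its product quenches rhodamine fluorescence; 0% = enzyme reaction without inhibitor and -100% = no enzyme wells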
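Fluorescence-quenching assay with 15 nM Sfp, 5 uM rhodamine-CoA and 12.5 uM BHQ-2-labelled ybbR peptide in pH 7.6 Hepes/MgCl2 buffer. Enzyme was pre-incubated with compound for 15 min at room temperature. Rate was taken from the 30-min fluorescence change (525/598 nm).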
VDR inh: inhibitors of human vitamin D receptor; VDR-SRC2-3 peptide fluorescence polarization, 2 h; Potency, µM, without a hit: max response, negative = inhibition, most hits filed as inhibitors; hit rate 0.93% among 400,000
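Signal is fluorescence polarization, reporting how far test compounds block the interaction of VDR with the SRC2-3 coregulator peptide after a 2 h room-temperature incubation.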
TrxR1 inh: rat TrxR1 inhibition; O89049; recombinant rTrxR1, NADPH fluorescence consumption, selenite substrate; Potency, µM (series often up to 114 µM), without a hit: at the top dose activity change, negative = inhibition, actives largely listed as inhibitors; hit rate 1% among 390,000; AID 588453; also: nearly all actives have a fitted effect of over 65% in size
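Rat TrxR1 (90 nM in the dispensed reagent) was pre-reduced with 400 uM NADPH for 5 min at room temperature, then incubated with compound for 15 min. After 400 uM selenite was added, NADPH fluorescence (Ex 340/Em 450 nm) was followed for 8 min.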
GLS inh: inhibitors of human glutaminase (GLS); O94925; GLS enzymatic activity, qHTS titration; Potency, µM (doses to about 45.5 µM), without a hit: at the top dose activity change, negative = inhibition, most hits filed as inhibitors; hit rate 0.21% among 410,000; AID 624170
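Compounds were pin-transferred onto hKGA, after which L-glutamine (1 mM solution) and a detection mix of glutamate oxidase, HRP and Amplex Red were added. Initial and 30 min RT fluorescence reads were collected.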
GCN5L2 inh: inhibitors of human GCN5L2 histone acetyltransferase; GCN5L2 HAT assay, ThioGlo1 CoA-SH fluorescence; Potency, µM (series often up to 58.9 µM), without a hit: top-dose activity change, negative = inhibition, usual class: inhibitors; hit rate 0.21% among 390,000
Target sequence (Q92830 whole entry, looked up): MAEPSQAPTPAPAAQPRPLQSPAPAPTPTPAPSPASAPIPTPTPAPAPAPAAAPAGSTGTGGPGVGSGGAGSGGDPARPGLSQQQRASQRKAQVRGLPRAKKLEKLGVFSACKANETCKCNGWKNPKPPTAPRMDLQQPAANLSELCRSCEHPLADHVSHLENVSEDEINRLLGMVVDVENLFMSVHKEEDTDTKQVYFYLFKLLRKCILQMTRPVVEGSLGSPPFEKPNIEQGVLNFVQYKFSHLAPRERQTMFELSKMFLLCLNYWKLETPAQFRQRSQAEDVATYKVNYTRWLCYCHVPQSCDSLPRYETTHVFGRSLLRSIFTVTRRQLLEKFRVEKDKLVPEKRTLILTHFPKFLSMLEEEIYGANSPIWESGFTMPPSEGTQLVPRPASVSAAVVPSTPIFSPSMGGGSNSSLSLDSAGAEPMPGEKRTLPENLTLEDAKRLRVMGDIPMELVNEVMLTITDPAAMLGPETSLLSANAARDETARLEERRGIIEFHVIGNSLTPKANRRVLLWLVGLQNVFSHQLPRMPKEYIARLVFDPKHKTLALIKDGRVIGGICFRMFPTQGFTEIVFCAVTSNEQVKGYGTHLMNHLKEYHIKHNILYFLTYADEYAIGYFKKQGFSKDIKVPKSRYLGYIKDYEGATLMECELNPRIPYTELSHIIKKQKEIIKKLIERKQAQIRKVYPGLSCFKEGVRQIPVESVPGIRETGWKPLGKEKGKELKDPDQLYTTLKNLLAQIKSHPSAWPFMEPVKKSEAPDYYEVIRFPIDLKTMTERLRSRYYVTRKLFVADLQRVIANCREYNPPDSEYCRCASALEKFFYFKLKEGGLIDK
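qHTS, 1536-well. 20nM enzyme, pH 7.5 HEPES/EDTA/Tween-20 buffer; 15 min compound preinc., RT. Start: 75uM H3(1-25), 70uM AcCoA, 50uM ThioGlo1. Read Ex340/Em540 at t=0 (autofluorescence flag) and t=20 min.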
TrxR1 substrate: rat thioredoxin reductase 1 substrate activity. hit rate 0.01% among 390,000. Potency, µM (series often up to 114 µM), for the others: top-dose activity change, negative = substrate turnover. purified TrxR1 substrate turnover, NADPH consumption readout; also: nearly all actives have a fitted effect of over 50% in size
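Rat TrxR1, dispensed at 90 nM, was prereduced with 400 uM NADPH (final) for 5 min at ~22 deg C, then incubated with compound 15 min before 400 uM selenite. A first-read NADPH fluorescence drop versus no-compound background flagged substrates.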
The depositor's hits bear a star; ? = inconclusive; . = no result given; [ ] = dose if it differs, or a comment. Rows were chosen to be rich in hits. Some 3.8% of all compounds tested hit in one or more screens of this group. Calls follow the shape of the dose curve; as a rule, active = well fitted curve in the direction sought with a large enough effect; inconclusive = small, poorly fitted or top-dose-only effect, or another doubt; inactive = no such curve, though single readings can be large; an effect the other way counts as inactive or inconclusive. Unless noted, % is scaled to controls: 0 for no effect and ±100 for the full control effect; potency is read from the fitted curve at half-maximal effect.

SMILES | Sfp inh | VDR inh | TrxR1 inh | GLS inh | GCN5L2 inh | TrxR1 substrate
COc1c(O)c(=O)n2c3ccccc3c3ccnc1c32 | . | 10% | 4% | ? | -3% | -1%
CN(C)CCOc1ccc(C(C)(C)c2ccccc2)cc1 | 45µM* | -9% | 12%[57.1 µM] | -1% | -2% | 8%[57.1 µM]
O=C(CSc1nnnn1C1CCCCC1)Nc1ccc(F)cc1 | 20% | -1% | 20% | 5% | -6% | 8%
CC1(C(=O)O)CCC2(C)CCC3(C)C(=CC(=O)[C@@H]4C5(C)CC[C@H](O[C@H]6O[C@H](C(=O)O)C(O)C(O)[C@H]6O[C@@H]6O[C@H](C(=O)O)C(O)C(O)C6O)C(C)(C)[C@@H]5CCC43C)[C@@H]2C1 (some centres not stated) | . | . | . | 14µM* | . | .
CCOc1ccccc1/C=N/n1c(COc2ccccc2)n[nH]c1=S | 35µM* | -15% | -29% | ? | -4% | -9%
C[C@H](O)[C@H](O)[C@H]1CNc2nc(N)[nH]c(=O)c2N1 | . | 79µM* | -16% | 27% | -26% | 269%
COc1ccc(-c2ccc3c(c2)c(-c2cccs2)c(-c2cc(OC)cc(OC)c2)n3C)cc1 | . | -8% | 58%[57.1 µM] | -1% | 20µM* | 64%[57.1 µM]
CC(=O)N(C1=C(N2CCOCC2)C(=O)c2ccccc2C1=O)c1ccc(C(=O)O)cc1 | -12% | -15% | 7.9µM* | -2% | -2% | -4%
COc1ccc(OC)c(NC(=O)c2c(NC(=O)CCC(=O)O)sc3c2CCCCC3)c1 | 50µM* | ? | -19% | 7% | 0% | -1%
OCCN1CCN(c2cc(C(F)(F)F)nc3ccccc23)CC1 | 7% | 2% | 0% | 7% | -3% | -3%
O=C(CC(Nc1ccccc1Cl)C(=O)OCC(=O)c1cccs1)c1ccccc1 (configuration not stated) | 45µM* | -4% | 13µM* | . | ? | 14%
CC(C)CNC(=O)c1cccc(NC(=O)c2ccccc2-c2ccccc2C(=O)O)c1 | 13% | -12% | 12% | 0% | -6% | -2%
CC(C(=O)Nc1ccccc1C(=O)N1CCOCC1)N(c1ccc(Cl)cc1)S(C)(=O)=O (configuration not stated) | 7% | 22µM* | 25%[57.1 µM] | ? | -7% | 5%[57.1 µM]
COc1ccc(-c2c([C@H]3[C@@H]4C=CCC[C@@]4(C)C(=O)N3Cc3ccccc3)ccc3ccccc23)cc1OC | -5% | -12% | -19% | 7% | 4% | -11%
Cc1csc(NC(=O)C2CCCCN2S(=O)(=O)c2ccccc2)n1 (configuration not stated) | 16% | -12% | 3%[57.1 µM] | -8% | -2% | -5%[57.1 µM]
O=C(O)CSc1ccc(Oc2ccc(SCC(=O)O)cc2)cc1 | 12% | -11% | 12%[57.1 µM] | -8% | -2% | 5%[57.1 µM]
C/C(=N/NS(=O)(=O)c1cccc([N+](=O)[O-])c1)c1ccc2c(c1)OCO2 | -7% | 5% | 37% | 26% | -16% | 11%
COC(=O)c1c(NC(NC(=O)C(C)C)C(Cl)(Cl)Cl)sc2c1CCC2 (configuration not stated) | 50µM* | -13% | -13% | -3% | -4% | -11%
COc1ccc(S(=O)(=O)Oc2c(OC)cc(C(=S)N3CCOCC3)cc2OC)cc1 | 28µM* | ? | 10% | -15% | -9% | 5%
COc1ccc(-n2nnnc2C2CCN(S(=O)(=O)c3ccc(F)cc3Cl)CC2)cc1 | . | 14% | 11% | 7% | -12% | -1%
Cc1sc2nc(CSc3nc4ccccc4s3)[nH]c(=O)c2c1C | 0% | . | . | . | ? | .
Cc1c(CC(=O)NCCc2ccccc2F)c(=O)oc2cc(O)c(Cl)cc12 | . | 1% | 71µM* | 1% | ? | 915%
Cc1ccc(CN2CCN(/N=C/c3ccccc3)CC2)cc1 | 4% | 0% | 5% | 11% | -1% | 0%
O=c1c2c(-c3ccccc3)csc2ncn1/N=C/c1cn(-c2ccccc2)nc1-c1cccs1 | . | 7% | 26% | . | . | 11%[0.457 µM]
CC(C)[C@H](NC(N)=O)C(=O)Nc1ccc(Oc2ccccc2)cc1 | 10% | -8% | 15%[57.1 µM] | -10% | 2% | 2%[57.1 µM]
CCOc1ccc2[nH]c(=O)c(C(c3nnnn3C3CCCCC3)N3CCN(C)CC3)cc2c1 (configuration not stated) | 2% | 5% | ? | -9% | 2% | 26%
